Laboratory results published in PubChem BioAssay (NCI).
Compounds without any hit were thinned out: in the full panel of roughly 79,000, 15% have a hit. The source made the active and inactive calls. Rule as the data show it: active = growth inhibition above about 70%; inactive = the rest.

Assay: NCI Yeast Anticancer Drug Screen. Data for the rad50 strain (AID 155);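 also: 0% = growth of vehicle-only cultures of the same strain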
Settings: S. cerevisiae rad50 strain growth inhibition; at 50.0 µM; hits give high values
Summary of the method: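 Vehicle-treated cultures provide the reference for the growth inhibition reported for compound-exposed, repair-deficient yeast.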

SMILES	growth inhibition
O=Nc1c(O)ccc2ccccc12.[Fe].[Na+]	97.2% (active)
CC(C)Cc1ncc(CC(C)C)n(O)c1=O	89.2% (active)
COc1ccc2c(c1)CCc1c-2ccc(C)c1CCC(=O)O	72.2% (active)
COc1ccc(/C=C(\C#N)c2ccccc2)cc1OC	86.6% (active)
CCC(=O)OCC(=O)c1ccc(-c2ccccc2)cc1	-5.1% (inactive)
C=C1CC(c2ccc(OCCCN3C(=O)c4ccccc4C3=O)c(OC)c2)OC1=O (stereo not given)	76.3% (active)
N[C@H](C(=O)O)[C@@H]1CC(Cl)=NO1	83.7% (active)
Cc1ccc2c(c1)[n+]([O-])c(N)c(C#N)[n+]2[O-]	68.5% (inactive)
Cc1cc(O)c2c(c1)C(=O)c1c(c(O)cc(O)c1-c1c(O)cc(O)c3c1C(=O)c1cc(C)cc(O)c1C3=O)C2=O	64.8% (inactive)
CC(=O)c1csc2c1C(=O)c1scc(C(C)=O)c1C2=O	48.5% (inactive)
CCC(CCCN(CC)CCc1ccccc1)OC(=O)c1cc(OC)c(OC)c(OC)c1 (stereo not given)	22.4% (inactive)
COC(CCC[N+](C)(C)C)CC[N+](C)(C)C (stereo not given)	95.9% (active)
CCC(=O)c1ccc2ccc3ccccc3c2c1	62.5% (inactive)
CN(C)c1nc(N(C)C)oc(=[N+](C)C)n1	9.7% (inactive)
COc1ccc(Cc2ccc(N)cc2)cc1	92.2% (active)
CN(C)CC(CN(C)C)C(=O)c1ccc(Oc2ccccc2)cc1	99.5% (active)
C1C2OC2C2C1C1CC2C2OC12 (stereo not given)	7.9% (inactive)
Nc1ccc2c(c1)[nH]c(=O)c1cccc(Cl)c12	96.1% (active)
COc1cccc(C2c3cc4c(cc3OC(Nc3ccccc3)C2C)OCO4)c1O (stereo not given)	77.5% (active)
Cc1cc(SC#N)cc(C)c1O	82% (active)

SMILES	growth inhibition
CCN(CC)CCCNc1ncc(C)c2c1c1ccc3c(O)cccc3c1n2C	29.3% (inactive)
O=C1c2ccccc2C(O)(C#Cc2ccccc2)c2cnccc21 (stereo not given)	97.8% (active)
CC(=O)Nc1nnc(C)s1	4.25% (inactive)
CC1CN(CC(O)c2ccc(Br)cc2)CC(C)O1 (stereo not given)	58.5% (inactive)
O=C(C=P(c1ccccc1)(c1ccccc1)c1ccccc1)CC(=S)CC(=O)C=P(c1ccccc1)(c1ccccc1)c1ccccc1	97.3% (active)
CN(C)CCC(/C=C/c1ccccc1)=N\Nc1ccc(Cl)cc1Cl	99.5% (active)
Oc1c(Cl)cc(Br)cc1Cl	84.7% (active)
Cc1ccc2c(ccc(CC(=S)[S-])[n+]2C)c1	58.2% (inactive)
Cc1ccc2c(c1)C(=O)N(CC[P+](c1ccccc1)(c1ccccc1)c1ccccc1)C2=O	61.8% (inactive)
Nc1ncnc2c1c(-c1ccccc1)cn2-c1ccc(Cl)cc1	22.2% (inactive)
Nc1nnc(-c2cc([N+](=O)[O-])cc([N+](=O)[O-])c2)o1	22.8% (inactive)
COc1cc2c(cc1OC)C(Cl)C(c1ccc(F)cc1)=C2Cl (stereo not given)	17.8% (inactive)
COc1ccc(C2Oc3c(cccc3OC)C=C2[N+](=O)[O-])cc1 (stereo not given)	40.5% (inactive)
O=C(O)c1cc2cc3ccccc3cc2cc1O	73.3% (active)
Oc1ccc2ccc3ccccc3c2c1	99.5% (active)
COC(=O)c1ccc(OC)cc1	49.9% (inactive)
Clc1ccc2c(NCCCCCCNc3ccnc4cc(Cl)ccc34)ccnc2c1	65.9% (inactive)
COc1ccc(C2C3=C(CCC(CN(C)C)C3=O)OC3=C2C(=O)C(CN(C)C)CC3)cc1 (stereo not given)	-35.5% (inactive)
CC(C)CC(NC(=O)COc1c(Cl)cc(Cl)c(Cl)c1Cl)C(=O)O (stereo not given)	13% (inactive)
Cc1nc2c(=O)[nH]c3ccc(Cl)cc3c2o1	42.5% (inactive)

Assay: NCI Yeast Anticancer Drug Screen. Data for the mec2-1 strain (AID 157)
Settings: S. cerevisiae mec2-1 strain, at 5.0 µM (retest, dose inferred, filed as 0.5), hits give high values
Summary of the method: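 Vehicle-treated cultures served as reference for growth inhibition of compound-exposed mec2-1 yeast.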

SMILES	growth inhibition
O=Nc1c(O)ccc2ccccc12.[Fe].[Na+]	14% (inactive)
CC(C)Cc1ncc(CC(C)C)n(O)c1=O	26% (inactive)
COc1ccc2c(c1)CCc1c-2ccc(C)c1CCC(=O)O	21% (inactive)
COc1ccc(/C=C(\C#N)c2ccccc2)cc1OC	-18% (inactive)
CCC(=O)OCC(=O)c1ccc(-c2ccccc2)cc1	-8% (inactive)
C=C1CC(c2ccc(OCCCN3C(=O)c4ccccc4C3=O)c(OC)c2)OC1=O (stereo not given)	24% (inactive)
N[C@H](C(=O)O)[C@@H]1CC(Cl)=NO1	98% (active)
Cc1ccc2c(c1)[n+]([O-])c(N)c(C#N)[n+]2[O-]	-22% (inactive)
Cc1cc(O)c2c(c1)C(=O)c1c(c(O)cc(O)c1-c1c(O)cc(O)c3c1C(=O)c1cc(C)cc(O)c1C3=O)C2=O	29% (inactive)
CC(=O)c1csc2c1C(=O)c1scc(C(C)=O)c1C2=O	27% (inactive)
CCC(CCCN(CC)CCc1ccccc1)OC(=O)c1cc(OC)c(OC)c(OC)c1 (stereo not given)	-10% (inactive)
COC(CCC[N+](C)(C)C)CC[N+](C)(C)C (stereo not given)	-9% (inactive)
CCC(=O)c1ccc2ccc3ccccc3c2c1	8% (inactive)
CN(C)c1nc(N(C)C)oc(=[N+](C)C)n1	3% (inactive)
COc1ccc(Cc2ccc(N)cc2)cc1	-52% (inactive)
CN(C)CC(CN(C)C)C(=O)c1ccc(Oc2ccccc2)cc1	75% (active)
C1C2OC2C2C1C1CC2C2OC12 (stereo not given)	0% (inactive)
Nc1ccc2c(c1)[nH]c(=O)c1cccc(Cl)c12	-34% (inactive)
COc1cccc(C2c3cc4c(cc3OC(Nc3ccccc3)C2C)OCO4)c1O (stereo not given)	-8% (inactive)
Cc1cc(SC#N)cc(C)c1O	-3% (inactive)

SMILES	growth inhibition
CCN(CC)CCCNc1ncc(C)c2c1c1ccc3c(O)cccc3c1n2C	8% (inactive)
O=C1c2ccccc2C(O)(C#Cc2ccccc2)c2cnccc21 (stereo not given)	-5% (inactive)
CC(=O)Nc1nnc(C)s1	0% (inactive)
CC1CN(CC(O)c2ccc(Br)cc2)CC(C)O1 (stereo not given)	6% (inactive)
O=C(C=P(c1ccccc1)(c1ccccc1)c1ccccc1)CC(=S)CC(=O)C=P(c1ccccc1)(c1ccccc1)c1ccccc1	18% (inactive)
CN(C)CCC(/C=C/c1ccccc1)=N\Nc1ccc(Cl)cc1Cl	32% (inactive)
Oc1c(Cl)cc(Br)cc1Cl	19% (inactive)
Cc1ccc2c(ccc(CC(=S)[S-])[n+]2C)c1	11% (inactive)
Cc1ccc2c(c1)C(=O)N(CC[P+](c1ccccc1)(c1ccccc1)c1ccccc1)C2=O	63% (inactive)
Nc1ncnc2c1c(-c1ccccc1)cn2-c1ccc(Cl)cc1	2% (inactive)
Nc1nnc(-c2cc([N+](=O)[O-])cc([N+](=O)[O-])c2)o1	-4% (inactive)
COc1cc2c(cc1OC)C(Cl)C(c1ccc(F)cc1)=C2Cl (stereo not given)	5% (inactive)
COc1ccc(C2Oc3c(cccc3OC)C=C2[N+](=O)[O-])cc1 (stereo not given)	23% (inactive)
O=C(O)c1cc2cc3ccccc3cc2cc1O	2% (inactive)
Oc1ccc2ccc3ccccc3c2c1	2% (inactive)
COC(=O)c1ccc(OC)cc1	3% (inactive)
Clc1ccc2c(NCCCCCCNc3ccnc4cc(Cl)ccc34)ccnc2c1	-3% (inactive)
COc1ccc(C2C3=C(CCC(CN(C)C)C3=O)OC3=C2C(=O)C(CN(C)C)CC3)cc1 (stereo not given)	-3% (inactive)
CC(C)CC(NC(=O)COc1c(Cl)cc(Cl)c(Cl)c1Cl)C(=O)O (stereo not given)	-1% (inactive)
Cc1nc2c(=O)[nH]c3ccc(Cl)cc3c2o1	3% (inactive)
